From the supplement of paper PMC10646978
± gives the standard deviation.

Test system: RAW-Dual (murine macrophage reporter line)
Assay: IRF reporter (Lucia luciferase) activity fold change vs agonist alone; higher = enhanced IRF activity
Settings: modulator concentration 10 µM; agonist: MPLA […]
Method in brief: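 RAW-Dual murine macrophage reporter cells were plated at 50 000 per well in 384-well plates, pin-transferred compound to 10 μM final, and pre-incubated for 1 hour at 37 °C before a PRR agonist was added and the cells incubated overnight. NF-κB activity was read from supernatant SEAP with QUANTI-Blue at 620 nm absorbance, and IRF activity from Lucia luciferase with QUANTI-Luc by luminescence. Each signal was expressed as fold change by dividing by the mean agonist-only control on the same plate. Two replicate plates were averaged, with errors obtained by propagation.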

Structure (SMILES)	IRF reporter
CN1CCN(c2ccc(-c3cccc(NC(=O)COc4ccc(Cl)cc4Cl)c3)nn2)CC1	1.12 ± 0.29
O=C(CCN1C(=O)c2cccc([N+](=O)[O-])c2C1=O)Nc1ccc(Cl)cc1	1.14 ± 0.23
N#CCCC1(CCC#N)S(=O)(=O)CC(c2ccc(Cl)cc2)CS1(=O)=O	1.04 ± 0.091
Fc1ccc(Nc2nc(NN=Cc3ccc(Cl)cc3)nc(N3CCCCC3)n2)cc1	1.24 ± 0.2
CC(C)(C)C1CCC(OC(=O)CCC(=O)O)CC1 (stereo not given)	1.32 ± 0.24
Fc1ccccc1C=NNc1nc(-c2ccccc2)cc(-c2ccccc2)n1	1.51 ± 0.37
NC(=O)c1ccc(N2CCOCC2)c([N+](=O)[O-])c1	1.01 ± 0.1
O=C(NCC1CCCO1)c1[nH]nnc1-c1ccc(F)cc1 (stereo not given)	1.1 ± 0.12
COC(=O)C1=CN(CC2CCCO2)C=C(C(=O)OC)C1c1cccc(Cl)c1 (stereo not given)	1.1 ± 0.093
COc1ccc(CCn2c(C)c(C)n3c4c(=O)n(CCC(C)C)c(=O)n(C)c4nc23)cc1OC	1.57 ± 0.44
CC1(C)NC(=O)N(c2ccc([N+](=O)[O-])c(C(F)(F)F)c2)C1=O	1.25 ± 0.2
O=C(Nc1nc2cccc(-c3ccc(CN4CCS(=O)(=O)CC4)cc3)n2n1)C1CC1	0.845 ± 0.25
COc1ccc2cc(Br)ccc2c1CC(N)=O	0.961 ± 0.14
Cc1sc2ncnc(Nc3ccc(F)cc3)c2c1C	1.07 ± 0.27
CC1CCN(c2cc(N3CCNCC3)ncn2)CC1	1.26 ± 0.26
Oc1cccc(C=Nc2ccc(N=Cc3cccc(O)c3O)cc2)c1O	0.922 ± 0.2
C=C1CCC2C(C)(CO)C(O)CCC2(C)C1CC=C1C(=O)OCC1O (stereo not given)	1.51 ± 0.18
COC1CCN(C2CCN(S(=O)(=O)c3ccccc3)CC2)CC1	1.03 ± 0.23
CC(NCCc1c[nH]c2ccccc12)=C1C(=O)c2ccccc2C1=O	1.28 ± 0.11
Cc1c(Cl)cccc1S(=O)(=O)NCc1ccnc(N2CCCC2=O)c1	1.03 ± 0.093

Structure (SMILES)	IRF reporter
CN(C)C/C=C/C(=O)Nc1cc2c(Nc3ccc(F)c(Cl)c3)ncnc2cc1O[C@H]1CCOC1.O=C(O)/C=C\C(=O)O.O=C(O)/C=C\C(=O)O	0.855 ± 0.3
CCCOc1cccc(C(=O)Nc2cccc(S(N)(=O)=O)c2)c1	1.05 ± 0.27
Cc1ccc2[nH]c3nc(NN)nnc3c2c1	0.836 ± 0.071
CCN(CC)S(=O)(=O)c1ccc(C(=O)Nc2cc(C)nn2-c2nc(C)c(C)c(=O)[nH]2)cc1	0.994 ± 0.086
Cc1cc(C)n2nc(C(=O)NN=Cc3ccc(N(C)C)cc3)nc2n1	1.3 ± 0.25
Cc1ccc(CSCCNC(=O)CN(c2cccc(C)c2)S(C)(=O)=O)cc1	1.15 ± 0.2
CC1CCc2cc(F)cc3c(=O)c(C(=O)O)cn1c23 (stereo not given)	0.86 ± 0.16
CN1C2CCCC1CC(NC(=O)c1nn(C)c3ccccc13)C2.Cl (stereo not given)	1.03 ± 0.19
O=C(CCc1ccc(O)cc1)c1c(O)cc(O)cc1O	1.23 ± 0.15
COc1ccc(-n2cnc3cc(NC(C)=O)ccc32)cc1	1.14 ± 0.12
NC(=O)c1ncn([C@@H]2O[C@H](CO)[C@@H](O)[C@H]2O)n1	1.77 ± 0.18
O=c1[nH]c(NN=Cc2c3ccccc3cc3ccccc23)nc2ccccc12	1.23 ± 0.19
COc1ccc(C(=O)N2CC(n3cc(CN4CCCC4=O)nn3)C2)cc1F	0.952 ± 0.14
CCOC(=O)c1cc(-c2ccccc2)sc1NC(=O)C(C)(C)C	1.44 ± 0.17
O=C(O)CC(C(=O)O)N1C(=O)C(=C2C(=O)Nc3ccc(Br)cc32)SC1=S (stereo not given)	1.59 ± 0.4
N#Cc1nc(-c2ccc(COc3ccccc3)o2)oc1N1CCCCC1	1.3 ± 0.14
NC(N)=NN=Cc1ccc(OS(=O)(=O)c2ccccc2)cc1	1.04 ± 0.13
CC(C)OC(=O)c1c(NC(=O)C2CC=CCC2C(=O)O)sc2c1CCCC2 (stereo not given)	1.14 ± 0.28
CCOC(C#CCN(CC)CC)(c1ccccc1)c1ccccc1.Cl	1.62 ± 0.4
CCN(CC)C(=O)N1CCN(C)CC1 [Prestw-284]	1.28 ± 0.14

Test system: RAW-Dual (murine macrophage reporter line)
Assay: viability score (confluency relative to resting cells, overnight) (fraction); higher = more viable, active = viable (0.7 or more)
Settings: modulator concentration 10 µM
Method in brief: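 Confluency was the readout: RAW-Dual macrophages were imaged with IncuCyte after an overnight exposure to compound at 10 μM final. IncuCyte software produced two masks over all imaged wells. The viability score expresses confluency against resting cells, and both masks had to exceed 70% of resting cells for a compound to meet the cutoff.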

Structure (SMILES)	viability score
CN1CCN(c2ccc(-c3cccc(NC(=O)COc4ccc(Cl)cc4Cl)c3)nn2)CC1	0.982 (active)
O=C(CCN1C(=O)c2cccc([N+](=O)[O-])c2C1=O)Nc1ccc(Cl)cc1	1.01 (active)
N#CCCC1(CCC#N)S(=O)(=O)CC(c2ccc(Cl)cc2)CS1(=O)=O	0.97 (active)
Fc1ccc(Nc2nc(NN=Cc3ccc(Cl)cc3)nc(N3CCCCC3)n2)cc1	1.05 (active)
CC(C)(C)C1CCC(OC(=O)CCC(=O)O)CC1 (stereo not given)	0.997 (active)
Fc1ccccc1C=NNc1nc(-c2ccccc2)cc(-c2ccccc2)n1	1 (active)
NC(=O)c1ccc(N2CCOCC2)c([N+](=O)[O-])c1	0.993 (active)
O=C(NCC1CCCO1)c1[nH]nnc1-c1ccc(F)cc1 (stereo not given)	1 (active)
COC(=O)C1=CN(CC2CCCO2)C=C(C(=O)OC)C1c1cccc(Cl)c1 (stereo not given)	0.994 (active)
COc1ccc(CCn2c(C)c(C)n3c4c(=O)n(CCC(C)C)c(=O)n(C)c4nc23)cc1OC	0.95 (active)
CC1(C)NC(=O)N(c2ccc([N+](=O)[O-])c(C(F)(F)F)c2)C1=O	0.968 (active)
O=C(Nc1nc2cccc(-c3ccc(CN4CCS(=O)(=O)CC4)cc3)n2n1)C1CC1	0.834 (active)
COc1ccc2cc(Br)ccc2c1CC(N)=O	0.968 (active)
Cc1sc2ncnc(Nc3ccc(F)cc3)c2c1C	0.981 (active)
CC1CCN(c2cc(N3CCNCC3)ncn2)CC1	0.997 (active)
Oc1cccc(C=Nc2ccc(N=Cc3cccc(O)c3O)cc2)c1O	0.984 (active)
C=C1CCC2C(C)(CO)C(O)CCC2(C)C1CC=C1C(=O)OCC1O (stereo not given)	0.839 (active)
COC1CCN(C2CCN(S(=O)(=O)c3ccccc3)CC2)CC1	1.01 (active)
CC(NCCc1c[nH]c2ccccc12)=C1C(=O)c2ccccc2C1=O	0.991 (active)
Cc1c(Cl)cccc1S(=O)(=O)NCc1ccnc(N2CCCC2=O)c1	0.957 (active)

Structure (SMILES)	viability score
CN(C)C/C=C/C(=O)Nc1cc2c(Nc3ccc(F)c(Cl)c3)ncnc2cc1O[C@H]1CCOC1.O=C(O)/C=C\C(=O)O.O=C(O)/C=C\C(=O)O	0.999 (active)
CCCOc1cccc(C(=O)Nc2cccc(S(N)(=O)=O)c2)c1	1 (active)
Cc1ccc2[nH]c3nc(NN)nnc3c2c1	1 (active)
CCN(CC)S(=O)(=O)c1ccc(C(=O)Nc2cc(C)nn2-c2nc(C)c(C)c(=O)[nH]2)cc1	0.99 (active)
Cc1cc(C)n2nc(C(=O)NN=Cc3ccc(N(C)C)cc3)nc2n1	1.01 (active)
Cc1ccc(CSCCNC(=O)CN(c2cccc(C)c2)S(C)(=O)=O)cc1	1 (active)
CC1CCc2cc(F)cc3c(=O)c(C(=O)O)cn1c23 (stereo not given)	0.999 (active)
CN1C2CCCC1CC(NC(=O)c1nn(C)c3ccccc13)C2.Cl (stereo not given)	0.998 (active)
O=C(CCc1ccc(O)cc1)c1c(O)cc(O)cc1O	0.998 (active)
COc1ccc(-n2cnc3cc(NC(C)=O)ccc32)cc1	1.01 (active)
NC(=O)c1ncn([C@@H]2O[C@H](CO)[C@@H](O)[C@H]2O)n1	0.986 (active)
O=c1[nH]c(NN=Cc2c3ccccc3cc3ccccc23)nc2ccccc12	0.999 (active)
COc1ccc(C(=O)N2CC(n3cc(CN4CCCC4=O)nn3)C2)cc1F	0.999 (active)
CCOC(=O)c1cc(-c2ccccc2)sc1NC(=O)C(C)(C)C	1.02 (active)
O=C(O)CC(C(=O)O)N1C(=O)C(=C2C(=O)Nc3ccc(Br)cc32)SC1=S (stereo not given)	0.995 (active)
N#Cc1nc(-c2ccc(COc3ccccc3)o2)oc1N1CCCCC1	0.981 (active)
NC(N)=NN=Cc1ccc(OS(=O)(=O)c2ccccc2)cc1	0.433 (inactive)
CC(C)OC(=O)c1c(NC(=O)C2CC=CCC2C(=O)O)sc2c1CCCC2 (stereo not given)	1.01 (active)
CCOC(C#CCN(CC)CC)(c1ccccc1)c1ccccc1.Cl	0.0625 (inactive)
CCN(CC)C(=O)N1CCN(C)CC1 [Prestw-284]	0.99 (active)
